This passage reports inhibition results from ChEMBL document CHEMBL3433997, “St. Jude Leishmania screening dataset” (2016).

Holding throughout (assay type): functional
In assay [1] the target is Solute carrier family 2, facilitated glucose transporter member 1 (Homo sapiens) (UniProt P11166). Put plainly: ST_JUDE_LEISH: Cytotoxicity at 2uM final concentration against transgenic Leishmania Mexicana promastigotes LmGLUT1 that are glucose transport deficient and complemented with the human glucose transporter GLUT1. Activity is measured by DNA content using SYBR green in vitro.

The target in assay [2] is Hexose transporter 1 (Plasmodium falciparum) (UniProt O97467). In words: ST_JUDE_LEISH: Cytotoxicity at 2uM final concentration against transgenic Leishmania Mexicana promastigotes LmPfHT that are glucose transport deficient and complemented with the Plasmodium falciparum hexose transporter. Activity is measured by DNA content using SYBR green in vitro.
Assay [3] concerns the target Glucose transporter (Leishmania mexicana) (UniProt O61059). Put plainly: ST_JUDE_LEISH: Cytotoxicity at 2uM final concentration against transgenic Leishmania Mexicana promastigotes LmGT2 that are glucose transport deficient and complemented with the L. Mexicana glucose transporter 2. Activity is measured by DNA content using SYBR green in vitro.

Solute carrier family 2, facilitated glucose transporter member 1 (Homo sapiens), sequence (P11166 whole entry): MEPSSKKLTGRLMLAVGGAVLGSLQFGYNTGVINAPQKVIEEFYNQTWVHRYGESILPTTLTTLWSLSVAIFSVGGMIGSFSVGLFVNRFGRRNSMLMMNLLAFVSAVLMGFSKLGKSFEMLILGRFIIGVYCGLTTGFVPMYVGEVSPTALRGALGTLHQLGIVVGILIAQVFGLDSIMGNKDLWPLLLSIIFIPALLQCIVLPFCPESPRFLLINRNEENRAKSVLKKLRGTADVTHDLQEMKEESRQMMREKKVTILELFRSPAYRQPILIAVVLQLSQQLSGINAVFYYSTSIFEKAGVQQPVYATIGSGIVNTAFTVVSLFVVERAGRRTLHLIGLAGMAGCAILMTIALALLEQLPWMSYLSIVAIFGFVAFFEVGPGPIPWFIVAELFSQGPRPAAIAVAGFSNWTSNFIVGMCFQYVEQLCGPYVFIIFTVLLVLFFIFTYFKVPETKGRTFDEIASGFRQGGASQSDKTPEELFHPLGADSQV

For `CCc1c(CCNCCCCCCNCCc2ccccc2)ccc(OC)c1OC`, the inhibition in assay [1] is 4.61%; in assay [2], 5.04%; in assay [3], 2.63%.

On to `CCCCCN1CCCCC(NS(=O)(=O)c2ccc(C(=O)Nc3ccc(C(F)(F)F)cc3)cc2)C1` (stereo unspecified), for which the results for the inhibition in assay [1], in assay [2] and in assay [3] were 0.12%, 2.98% and -1.53%, respectively.

For the molecule `CCc1cn2c3c(cc(C(=O)N[C@@H](Cc4ccccc4)[C@H](O)CNCC(C)C)cc13)N(C)S(=O)(=O)CC2`, the inhibition in assay [1] came out at 3.97%; in assay [2], 4.71%; in assay [3], 3.3%.

On to `COc1ccc(CNC(=O)c2cnc3cc(-c4c(C)noc4C)ccc3c2Nc2ccccc2C(C)(C)C)cc1`, for which the inhibition in assay [1] is 3.17%; in assay [2], 4.17%; in assay [3] it was 1.52%.

Turning to `CC1CN(c2cnn(Cc3ccc(NC(=O)Nc4ccc(F)cc4[N+](=O)[O-])cc3)c(=O)c2Cl)CC(C)N1` (stereo unspecified), the inhibition in assay [1] came to 2.34%; in assay [2], 1.28%; in assay [3], 2.58%.

Take `O=C(/C=C/c1ccc(Cl)c(Cl)c1)NC1CCC(CN2CCC(c3nc4ccccc4n3CCCO)CC2)CC1` (stereo unspecified): the inhibition is 0.86% in assay [1], 1.32% in assay [2] and 1.75% in assay [3].

With `O=C(Nc1ccc(OC2CCN(Cc3ccc(F)cc3)CC2)c(Cl)c1)c1ccccc1`, the inhibition in assay [1] is -3.58%; in assay [2], 0.82%; in assay [3], 6.06%.

Take `Cc1ccc(OC2CCN(c3ccc(C(=O)NC4CC4)cn3)CC2)cc1`: the inhibition in assay [1] was found to be 0.24%; in assay [2] it was 2.06%; in assay [3] it was 1.55%.

On to `CC(=O)Nc1ccc(OCCCCN(Cc2ccccc2C(F)(F)F)c2ccc(C#N)c(C(F)(F)F)c2)c(Cl)c1`, for which the inhibition in assay [1] was 4.39%; in assay [2], 4.65%; in assay [3] it was 4.57%.

Consider `CN1CCC(N2CCN(Cc3ccc(-c4cccc(-c5nc6ccccc6[nH]5)c4)cc3)CC2)CC1`, for which the inhibition in assay [1] was 0.9%; in assay [2], 1.87%; in assay [3], 1.93%.

As for `Cc1cc(C)c(C)c(OCCCON2C(=N)N=C(N)NC2(C)C)c1C`, the inhibition in assay [1] was 1.55%; in assay [2] it was -0.22%; in assay [3], 2.17%.

With `CC(=O)Nc1ccc(CNC2Cc3ccc(-c4ccc(Cl)c(Cl)c4)cc3C2)cc1` (stereo unspecified), the results for the inhibition in assay [1], in assay [2] and in assay [3] were -0.97%, -1.57% and -0.25%, respectively.

Consider `c1ccc(-c2cc(NCCCCCCCCNc3cc(-c4ccccc4)nc4ccccc34)c3ccccc3n2)cc1`, for which the inhibition in assay [1] came out at 105%; in assay [2], 104%; in assay [3], 83.4%.

Consider `CCCOc1cc(OCCC)cc(-c2cc(=O)c3ccccc3[nH]2)c1`, for which the inhibition is 0.94% in assay [1], 6.37% in assay [2] and 3.56% in assay [3].

As for `O=C(Nc1ccc(NC2=NCCN2)cc1)c1ccc(C(=O)Nc2ccc(NC3=NCCN3)cc2)cc1`, the inhibition was 17.6% in assay [1], 18.1% in assay [2] and 6.75% in assay [3].

`CN(C)CCNCc1cccc(-c2ccc3c(Nc4cc(O)c(Cl)cc4F)ccnc3c2)c1`: the inhibition in assay [1] stood at 3.57%; in assay [2], 5.09%; in assay [3], 3.04%.

On to `CC(C)CCn1c(Sc2ccc(C#N)c([N+](=O)[O-])c2)nnc1-c1ccc(Cl)cc1`, for which the inhibition in assay [1] was 10.1%; in assay [2], 9.73%; in assay [3] it was 4.99%.

Turning to `O=C(N[C@H]1CCN(Cc2ccc(OCCCN3CCCCC3)cc2)C1)c1ccc(Oc2ccccc2)cc1`, the inhibition in assay [1] came to 72.1%; in assay [2], 19.9%; in assay [3], 13.7%.

With `Cc1nc(C)c(-c2ccc(C(F)(F)F)cc2)c(O)c1Br`, the inhibition was found to be 2.72% in assay [1], 1.79% in assay [2] and 0.77% in assay [3].

As to `CS(=O)(=O)NCCCNCc1ccc(-c2ccc(-c3nc4cc(C(F)(F)F)ccc4[nH]3)cc2)cc1`, the inhibition was 2.14% in assay [1], 2.39% in assay [2] and 1.11% in assay [3].

For `CCN(CCCN1CCCCC1)c1cc(C)nc(Nc2ccc(F)c(C(F)(F)F)c2)n1`, the values for the inhibition in assay [1], in assay [2] and in assay [3] were -1.41%, -1.38% and -0.24%, respectively.

Turning to `CO/C(=C\C=C\c1cc2cc(Cl)c(Cl)cc2[nH]1)C(=O)NCCCN1CC(C)N(C)CC1C` (stereo unspecified), the inhibition in assay [1] was found to be 7.33%; in assay [2], 5.89%; in assay [3], 6.63%.

With `Cc1cc(C(=O)Nc2nc(-c3ccccn3)nc3ccsc23)no1`, the figures for the inhibition in assay [1], in assay [2] and in assay [3] were 75.8%, 75.1% and 68.5%, respectively.

As for `CCCCc1ccc(-c2ccc3[nH]c(C)c(Br)c(=O)c3c2)cc1`, the inhibition in assay [1] is 3.02%; in assay [2], 3.88%; in assay [3] it was 2.44%.

For `COc1cccc(OC2CCN(C(=O)c3cc(C(C)(C)C)nn3Cc3ccccc3)CC2)c1`, the inhibition in assay [1] turned out to be 1.4%; in assay [2] it was 0.53%; in assay [3], 1.38%.

Regarding `CCN1CCCC1CN(Cc1ccc(-c2ccc(C(F)(F)F)cc2)cc1)C(=O)Cn1c(CCc2cccc(F)c2F)nc(=O)c2ccccc21` (stereo unspecified), the results for the inhibition in assay [1], in assay [2] and in assay [3] were 1.13%, 2.82% and 1.11%, respectively.

For the molecule `COC(=O)Nc1cc(C(F)(F)F)ccc1N1CCC(CNS(=O)(=O)c2ccc(OC)cc2)CC1`, the inhibition was determined as 7.63% in assay [1], 4.92% in assay [2] and 6.14% in assay [3].

As for `CCC(C)NC(=O)Nc1ccc(-c2cccc(-c3nc4cccc(C)c4[nH]3)c2)cc1` (stereo unspecified), the inhibition in assay [1] was 0.47%; in assay [2], 0.26%; in assay [3], -0.8%.

As for `Cc1c(N=O)cc(C(C)(C)C)c(O)c1C(=O)Nc1ccc([N+](=O)[O-])cc1Cl`, the inhibition was 2.33% in assay [1], 5.18% in assay [2] and -0.56% in assay [3].

Consider `O=C(/C=C/c1ccc2ccccc2c1)NCCCCCN1CCC(c2c[nH]c3ccccc23)CC1`, for which the inhibition was 3.34% in assay [1], 5.66% in assay [2] and 0.03% in assay [3].

In the case of `COc1cc2ncnc(Nc3ccc(OCc4ccccc4)c(C(F)(F)F)c3)c2cc1OC`, the inhibition in assay [1] was determined as 1.67%; in assay [2], 0.75%; in assay [3] it was 0.32%.

For the molecule `COc1ccc(-c2cncc3ccc(C(=O)NCc4ccncc4)nc23)cc1`, the inhibition in assay [1] amounted to 6.53%; in assay [2] it was 4.27%; in assay [3] it was 2.69%.

As a reminder, the inhibition is the drop in the measured response relative to a control, in per cent.
